# Data as given in article PMC11006913.
# What was measured:
# Test in all cases: PBM; 200 nM protein, PBS
# Settings in all cases: dsDNA, one strand shown
# [1] = target: HESX1 (Homo sapiens, UniProt Q9UBX0 95-180, R165K)
# [2] = target: HESX1 (Homo sapiens, UniProt Q9UBX0 95-180)
# [3] = target: HESX1 (Homo sapiens, UniProt Q9UBX0 95-180, R109Q)
# [4] = target: HESX1 (Homo sapiens, UniProt Q9UBX0 95-180, P111T)
# [5] = target: HESX1 (Homo sapiens, UniProt Q9UBX0 95-180, F115L)
# [6] = target: ALX4 (Homo sapiens, UniProt Q9H161 200-286)
# ALX4 (Homo sapiens, UniProt Q9H161 200-286), sequence (Q9H161 200-286): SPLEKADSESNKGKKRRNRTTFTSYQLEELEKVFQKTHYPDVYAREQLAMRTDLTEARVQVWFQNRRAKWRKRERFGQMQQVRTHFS
# [7] = target: PRRX1 (Homo sapiens, UniProt P54821 80-166, F113S)
# PRRX1 (Homo sapiens, UniProt P54821 80-166, F113S), sequence (P54821 80-166 F113S): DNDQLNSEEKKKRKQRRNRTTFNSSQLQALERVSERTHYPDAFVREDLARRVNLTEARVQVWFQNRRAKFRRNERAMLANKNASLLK
# [8] = target: ALX4 (Homo sapiens, UniProt Q9H161 200-286, Q225E)
# ALX4 (Homo sapiens, UniProt Q9H161 200-286, Q225E), sequence (Q9H161 200-286 Q225E): as the sequence (Q9H161 200-286) above, with Q26E counted along it
# [9] = target: MSX2 (Homo sapiens, UniProt P35548 130-214, R199I)
# MSX2 (Homo sapiens, UniProt P35548 130-214, R199I), sequence (P35548 130-214 R199I): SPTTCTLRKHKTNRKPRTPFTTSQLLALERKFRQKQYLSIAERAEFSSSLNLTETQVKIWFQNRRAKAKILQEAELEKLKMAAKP
# [10] = target: ALX1 (Homo sapiens, UniProt Q15699 118-204, L144V)
# ALX1 (Homo sapiens, UniProt Q15699 118-204, L144V), sequence (Q15699 118-204 L144V): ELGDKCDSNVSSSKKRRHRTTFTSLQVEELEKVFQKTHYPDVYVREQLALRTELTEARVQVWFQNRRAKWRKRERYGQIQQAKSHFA
# [11] = target: ALX1 (Homo sapiens, UniProt Q15699 118-204, L144R)
# ALX1 (Homo sapiens, UniProt Q15699 118-204, L144R), sequence (Q15699 118-204 L144R): as the sequence (Q15699 118-204 L144V) above, with V27R counted along it
# [12] = target: PROP1 (Homo sapiens, UniProt O75360 56-141)
# PROP1 (Homo sapiens, UniProt O75360 56-141), sequence (O75360 56-141): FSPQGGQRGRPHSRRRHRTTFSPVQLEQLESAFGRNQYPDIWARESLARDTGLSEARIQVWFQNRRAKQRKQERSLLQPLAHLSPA
# [13] = target: PROP1 (Homo sapiens, UniProt O75360 56-141, R99H)
# PROP1 (Homo sapiens, UniProt O75360 56-141, R99H), sequence (O75360 56-141 R99H): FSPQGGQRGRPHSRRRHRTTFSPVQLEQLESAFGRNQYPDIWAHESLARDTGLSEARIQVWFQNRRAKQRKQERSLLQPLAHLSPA
# [14] = target: ALX3 (Homo sapiens, UniProt O95076 139-225, L168Q)
# ALX3 (Homo sapiens, UniProt O95076 139-225, L168Q), sequence (O95076 139-225 L168Q): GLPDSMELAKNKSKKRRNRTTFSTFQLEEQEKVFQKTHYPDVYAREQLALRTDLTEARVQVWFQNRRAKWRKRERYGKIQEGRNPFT
# [15] = target: ALX3 (Homo sapiens, UniProt O95076 139-225, L168V)
# ALX3 (Homo sapiens, UniProt O95076 139-225, L168V), sequence (O95076 139-225 L168V): as the sequence (O95076 139-225 L168Q) above, with Q30V counted along it
# [16] = target: PROP1 (Homo sapiens, UniProt O75360 56-141, F88S)
# PROP1 (Homo sapiens, UniProt O75360 56-141, F88S), sequence (O75360 56-141 F88S): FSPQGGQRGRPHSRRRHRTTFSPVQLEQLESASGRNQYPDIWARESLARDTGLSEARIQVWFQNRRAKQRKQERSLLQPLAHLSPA
# [17] = target: MSX2 (Homo sapiens, UniProt P35548 130-214, F161Y)
# MSX2 (Homo sapiens, UniProt P35548 130-214, F161Y), sequence (P35548 130-214 F161Y): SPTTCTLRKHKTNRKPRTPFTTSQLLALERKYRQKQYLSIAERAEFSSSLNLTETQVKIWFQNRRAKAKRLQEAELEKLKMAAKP
# [18] = target: ALX1 (Homo sapiens, UniProt Q15699 118-204)
# ALX1 (Homo sapiens, UniProt Q15699 118-204), sequence (Q15699 118-204): as the sequence (Q15699 118-204 L144V) above, with V27L counted along it
# [19] = target: PRRX1 (Homo sapiens, UniProt P54821 80-166)
# PRRX1 (Homo sapiens, UniProt P54821 80-166), sequence (P54821 80-166): as the sequence (P54821 80-166 F113S) above, with S34F counted along it
# [20] = target: MSX2 (Homo sapiens, UniProt P35548 130-214)
# MSX2 (Homo sapiens, UniProt P35548 130-214), sequence (P35548 130-214): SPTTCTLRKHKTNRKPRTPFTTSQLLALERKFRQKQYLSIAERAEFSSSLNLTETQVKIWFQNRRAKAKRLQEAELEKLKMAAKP
# HESX1 (Homo sapiens, UniProt Q9UBX0 95-180, F115L), sequence (Q9UBX0 95-180 F115L): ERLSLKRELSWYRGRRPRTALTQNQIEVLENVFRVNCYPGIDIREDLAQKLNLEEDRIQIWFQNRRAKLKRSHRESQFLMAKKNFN
# HESX1 (Homo sapiens, UniProt Q9UBX0 95-180, R165K), sequence (Q9UBX0 95-180 R165K): as the sequence (Q9UBX0 95-180 F115L) above, with L21F, R71K counted along it
# HESX1 (Homo sapiens, UniProt Q9UBX0 95-180, R109Q), sequence (Q9UBX0 95-180 R109Q): as the sequence (Q9UBX0 95-180 F115L) above, with R15Q, L21F counted along it
# HESX1 (Homo sapiens, UniProt Q9UBX0 95-180, P111T), sequence (Q9UBX0 95-180 P111T): as the sequence (Q9UBX0 95-180 F115L) above, with P17T, L21F counted along it
# HESX1 (Homo sapiens, UniProt Q9UBX0 95-180), sequence (Q9UBX0 95-180): as the sequence (Q9UBX0 95-180 F115L) above, with L21F counted along it
sequence,measurement,setting,value
CCGAGCGG,binding signal,[1],"6.41 upbm affinity estimate (log intensity, higher = more binding, comparable within an allelic series)"
same,binding signal,[2],"6.46 upbm affinity estimate (log intensity, higher = more binding, comparable within an allelic series)"
same,binding signal,[3],"6.48 upbm affinity estimate (log intensity, higher = more binding, comparable within an allelic series)"
same,binding signal,[4],"6.49 upbm affinity estimate (log intensity, higher = more binding, comparable within an allelic series)"
same,binding signal,[5],"6.36 upbm affinity estimate (log intensity, higher = more binding, comparable within an allelic series)"
AATTAAGC,binding signal,[1],"11.5 upbm affinity estimate (log intensity, higher = more binding, comparable within an allelic series)"
same,binding signal,[6],"13.7 upbm affinity estimate (log intensity, higher = more binding, comparable within an allelic series)"
same,binding signal,[7],"11 upbm affinity estimate (log intensity, higher = more binding, comparable within an allelic series)"
same,binding signal,[8],"12.9 upbm affinity estimate (log intensity, higher = more binding, comparable within an allelic series)"
same,binding signal,[2],"11.6 upbm affinity estimate (log intensity, higher = more binding, comparable within an allelic series)"
same,binding signal,[9],"12.2 upbm affinity estimate (log intensity, higher = more binding, comparable within an allelic series)"
same,binding signal,[10],"11.6 upbm affinity estimate (log intensity, higher = more binding, comparable within an allelic series)"
same,binding signal,[11],"11.2 upbm affinity estimate (log intensity, higher = more binding, comparable within an allelic series)"
same,binding signal,[12],"11.2 upbm affinity estimate (log intensity, higher = more binding, comparable within an allelic series)"
same,binding signal,[3],"9.03 upbm affinity estimate (log intensity, higher = more binding, comparable within an allelic series)"
same,binding signal,[13],"11 upbm affinity estimate (log intensity, higher = more binding, comparable within an allelic series)"
same,binding signal,[14],"10.4 upbm affinity estimate (log intensity, higher = more binding, comparable within an allelic series)"
same,binding signal,[4],"10.5 upbm affinity estimate (log intensity, higher = more binding, comparable within an allelic series)"
same,binding signal,[15],"9.92 upbm affinity estimate (log intensity, higher = more binding, comparable within an allelic series)"
same,binding signal,[16],"7.71 upbm affinity estimate (log intensity, higher = more binding, comparable within an allelic series)"
same,binding signal,[17],"12.9 upbm affinity estimate (log intensity, higher = more binding, comparable within an allelic series)"
same,binding signal,[5],"7.7 upbm affinity estimate (log intensity, higher = more binding, comparable within an allelic series)"
same,binding signal,[18],"12.2 upbm affinity estimate (log intensity, higher = more binding, comparable within an allelic series)"
same,binding signal,[19],"13.3 upbm affinity estimate (log intensity, higher = more binding, comparable within an allelic series)"
AATTAGCG,binding signal,[1],"11.8 upbm affinity estimate (log intensity, higher = more binding, comparable within an allelic series)"
same,binding signal,[6],"13.9 upbm affinity estimate (log intensity, higher = more binding, comparable within an allelic series)"
same,binding signal,[7],"11 upbm affinity estimate (log intensity, higher = more binding, comparable within an allelic series)"
same,binding signal,[8],"13.1 upbm affinity estimate (log intensity, higher = more binding, comparable within an allelic series)"
same,binding signal,[2],"11.9 upbm affinity estimate (log intensity, higher = more binding, comparable within an allelic series)"
same,binding signal,[9],"12.4 upbm affinity estimate (log intensity, higher = more binding, comparable within an allelic series)"
same,binding signal,[10],"11.7 upbm affinity estimate (log intensity, higher = more binding, comparable within an allelic series)"
same,binding signal,[11],"11.3 upbm affinity estimate (log intensity, higher = more binding, comparable within an allelic series)"
same,binding signal,[20],"13.5 upbm affinity estimate (log intensity, higher = more binding, comparable within an allelic series)"
same,binding signal,[12],"11.2 upbm affinity estimate (log intensity, higher = more binding, comparable within an allelic series)"
same,binding signal,[3],"8.95 upbm affinity estimate (log intensity, higher = more binding, comparable within an allelic series)"
same,binding signal,[13],"11.2 upbm affinity estimate (log intensity, higher = more binding, comparable within an allelic series)"
same,binding signal,[14],"10.4 upbm affinity estimate (log intensity, higher = more binding, comparable within an allelic series)"
same,binding signal,[4],"10.6 upbm affinity estimate (log intensity, higher = more binding, comparable within an allelic series)"
same,binding signal,[15],"9.93 upbm affinity estimate (log intensity, higher = more binding, comparable within an allelic series)"
same,binding signal,[16],"7.48 upbm affinity estimate (log intensity, higher = more binding, comparable within an allelic series)"
same,binding signal,[17],"13 upbm affinity estimate (log intensity, higher = more binding, comparable within an allelic series)"
same,binding signal,[5],"7.68 upbm affinity estimate (log intensity, higher = more binding, comparable within an allelic series)"
same,binding signal,[18],"12.6 upbm affinity estimate (log intensity, higher = more binding, comparable within an allelic series)"
same,binding signal,[19],"13.3 upbm affinity estimate (log intensity, higher = more binding, comparable within an allelic series)"
GGAAGACC,binding signal,[1],"6.27 upbm affinity estimate (log intensity, higher = more binding, comparable within an allelic series)"
same,binding signal,[2],"6.19 upbm affinity estimate (log intensity, higher = more binding, comparable within an allelic series)"
same,binding signal,[3],"6.45 upbm affinity estimate (log intensity, higher = more binding, comparable within an allelic series)"
same,binding signal,[4],"6.41 upbm affinity estimate (log intensity, higher = more binding, comparable within an allelic series)"
same,binding signal,[5],"6.45 upbm affinity estimate (log intensity, higher = more binding, comparable within an allelic series)"
AATTAAGT,binding signal,[1],"11.6 upbm affinity estimate (log intensity, higher = more binding, comparable within an allelic series)"
same,binding signal,[6],"13.9 upbm affinity estimate (log intensity, higher = more binding, comparable within an allelic series)"
same,binding signal,[7],"11.2 upbm affinity estimate (log intensity, higher = more binding, comparable within an allelic series)"
same,binding signal,[8],"13 upbm affinity estimate (log intensity, higher = more binding, comparable within an allelic series)"
same,binding signal,[2],"11.6 upbm affinity estimate (log intensity, higher = more binding, comparable within an allelic series)"
same,binding signal,[9],"12.2 upbm affinity estimate (log intensity, higher = more binding, comparable within an allelic series)"
same,binding signal,[10],"11.7 upbm affinity estimate (log intensity, higher = more binding, comparable within an allelic series)"
same,binding signal,[11],"11.4 upbm affinity estimate (log intensity, higher = more binding, comparable within an allelic series)"
same,binding signal,[20],"13.3 upbm affinity estimate (log intensity, higher = more binding, comparable within an allelic series)"
same,binding signal,[12],"11.3 upbm affinity estimate (log intensity, higher = more binding, comparable within an allelic series)"
same,binding signal,[3],"8.53 upbm affinity estimate (log intensity, higher = more binding, comparable within an allelic series)"
same,binding signal,[13],"11.2 upbm affinity estimate (log intensity, higher = more binding, comparable within an allelic series)"
same,binding signal,[14],"10.5 upbm affinity estimate (log intensity, higher = more binding, comparable within an allelic series)"
same,binding signal,[4],"10.3 upbm affinity estimate (log intensity, higher = more binding, comparable within an allelic series)"
same,binding signal,[15],"10 upbm affinity estimate (log intensity, higher = more binding, comparable within an allelic series)"
same,binding signal,[16],"7.71 upbm affinity estimate (log intensity, higher = more binding, comparable within an allelic series)"
same,binding signal,[17],"12.9 upbm affinity estimate (log intensity, higher = more binding, comparable within an allelic series)"
same,binding signal,[5],"7.65 upbm affinity estimate (log intensity, higher = more binding, comparable within an allelic series)"
same,binding signal,[18],"12.3 upbm affinity estimate (log intensity, higher = more binding, comparable within an allelic series)"
same,binding signal,[19],"13.3 upbm affinity estimate (log intensity, higher = more binding, comparable within an allelic series)"
GAGCTGGC,binding signal,[1],"6.31 upbm affinity estimate (log intensity, higher = more binding, comparable within an allelic series)"
same,binding signal,[2],"6.3 upbm affinity estimate (log intensity, higher = more binding, comparable within an allelic series)"
same,binding signal,[3],"6.49 upbm affinity estimate (log intensity, higher = more binding, comparable within an allelic series)"
same,binding signal,[4],"6.25 upbm affinity estimate (log intensity, higher = more binding, comparable within an allelic series)"
same,binding signal,[5],"6.47 upbm affinity estimate (log intensity, higher = more binding, comparable within an allelic series)"
AGGCCCGC,binding signal,[1],"6.43 upbm affinity estimate (log intensity, higher = more binding, comparable within an allelic series)"
same,binding signal,[2],"6.37 upbm affinity estimate (log intensity, higher = more binding, comparable within an allelic series)"
same,binding signal,[3],"6.38 upbm affinity estimate (log intensity, higher = more binding, comparable within an allelic series)"
same,binding signal,[4],"6.39 upbm affinity estimate (log intensity, higher = more binding, comparable within an allelic series)"
same,binding signal,[5],"6.43 upbm affinity estimate (log intensity, higher = more binding, comparable within an allelic series)"
CCGTAGGC,binding signal,[1],"6.41 upbm affinity estimate (log intensity, higher = more binding, comparable within an allelic series)"
same,binding signal,[2],"6.44 upbm affinity estimate (log intensity, higher = more binding, comparable within an allelic series)"
same,binding signal,[3],"6.53 upbm affinity estimate (log intensity, higher = more binding, comparable within an allelic series)"
same,binding signal,[4],"6.41 upbm affinity estimate (log intensity, higher = more binding, comparable within an allelic series)"
same,binding signal,[5],"6.48 upbm affinity estimate (log intensity, higher = more binding, comparable within an allelic series)"
CCAGCGCA,binding signal,[1],"6.46 upbm affinity estimate (log intensity, higher = more binding, comparable within an allelic series)"
same,binding signal,[2],"6.4 upbm affinity estimate (log intensity, higher = more binding, comparable within an allelic series)"
same,binding signal,[9],"9.46 upbm affinity estimate (log intensity, higher = more binding, comparable within an allelic series)"
same,binding signal,[20],"9.44 upbm affinity estimate (log intensity, higher = more binding, comparable within an allelic series)"
same,binding signal,[3],"6.49 upbm affinity estimate (log intensity, higher = more binding, comparable within an allelic series)"
same,binding signal,[4],"6.38 upbm affinity estimate (log intensity, higher = more binding, comparable within an allelic series)"
same,binding signal,[17],"9.44 upbm affinity estimate (log intensity, higher = more binding, comparable within an allelic series)"
same,binding signal,[5],"6.38 upbm affinity estimate (log intensity, higher = more binding, comparable within an allelic series)"
CGCGTAGC,binding signal,[1],"6.51 upbm affinity estimate (log intensity, higher = more binding, comparable within an allelic series)"
same,binding signal,[2],"6.55 upbm affinity estimate (log intensity, higher = more binding, comparable within an allelic series)"
same,binding signal,[3],"6.51 upbm affinity estimate (log intensity, higher = more binding, comparable within an allelic series)"
same,binding signal,[4],"6.44 upbm affinity estimate (log intensity, higher = more binding, comparable within an allelic series)"
same,binding signal,[5],"6.54 upbm affinity estimate (log intensity, higher = more binding, comparable within an allelic series)"
AGAGCGCG,binding signal,[1],"6.51 upbm affinity estimate (log intensity, higher = more binding, comparable within an allelic series)"
same,binding signal,[2],"6.38 upbm affinity estimate (log intensity, higher = more binding, comparable within an allelic series)"
same,binding signal,[3],"6.56 upbm affinity estimate (log intensity, higher = more binding, comparable within an allelic series)"
same,binding signal,[4],"6.61 upbm affinity estimate (log intensity, higher = more binding, comparable within an allelic series)"
same,binding signal,[5],"6.46 upbm affinity estimate (log intensity, higher = more binding, comparable within an allelic series)"
